{"source": "PubChem BioAssay (Tox21)", "note": "Records with an inconclusive call do not appear. Activity calls are given as the source filed them. The call rests on the fitted dose curve. On the % scale 0 is the no-effect control and ±100 the full control effect."}
{"test": "p53 small molecule agonists, cell-based qHTS assay with human liver microsomes (AID 1963577)", "conditions": "HCT-116 p53RE-bla with human liver microsomes, ratio, 16 h; series mostly up to 66 µM; activation: at the top concentration", "outline": "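p53RE-bla cells, 4,000/well, compound added after 5 h, with human liver microsomes 0.5 mg/mL and NADPH 0.5 mg/mL final; 16 h at 37 C, then LiveBLAzer 2 h RT, fluorescence.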"}
{"smiles": "Clc1ccc(Cn2c(CN3CCCC3)nc3ccccc32)cc1", "activation": "-8.63% [at 30.3 µM] (inactive)"}
{"smiles": "O=C1CCCCCN1SSN1CCCCCC1=O", "activation": "-5.08% (inactive)"}
{"smiles": "CC(COc1ccc(C(C)(C)C)cc1)OS(=O)OCCCl", "note": "(configuration not stated)", "activation": "-2.8% (inactive)"}
{"smiles": "c1ccc(-c2ccc(C(c3ccccc3)n3ccnc3)cc2)cc1", "note": "(configuration not stated)", "activation": "-9.17% [at 30.3 µM] (inactive)"}
{"smiles": "Cc1onc(-c2c(Cl)cccc2Cl)c1C(=O)N[C@@H]1C(=O)N2[C@@H]1SC(C)(C)[C@@H]2C(=O)O", "activation": "-10.4% [at 30.3 µM] (inactive)"}
{"smiles": "Cc1ccc(N/N=c2\\c(=O)cc/c(=N\\Nc3ccc(S(=O)(=O)O)cc3)c2=O)c(C)c1", "activation": "-2.54% (inactive)"}
{"smiles": "CCCCC(CC)CN1CN(CC(CC)CCCC)CC(C)(N)C1", "note": "(configuration not stated)", "activation": "-5.58% [at 30.3 µM] (inactive)"}
{"test": "p53 small molecule agonists, cell-based qHTS assay with rat liver microsomes (AID 1963578)", "conditions": "HCT-116 p53RE-bla, beta-lactamase ratio, 16 h; series mostly up to 66 µM; activation: at the top concentration", "outline": "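p53RE-bla cells, 4,000/well, pre-incubated 5 h, then given compounds plus rat liver microsomes (0.5 mg/mL final) and NADPH (0.5 mg/mL final). Incubation 16 h at 37 C; beta-lactamase reporter read by LiveBLAzer fluorescence after 2 h at room temperature.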"}
{"smiles": "COc1ccc(C(=O)/C(Br)=C\\C(=O)O)cc1", "activation": "27.9% (inactive)"}
{"smiles": "COc1ccc(-c2cc(=S)ss2)cc1", "activation": "-2.55% [at 30.3 µM] (inactive)"}
{"smiles": "O=C(CCCCCCC(=O)Nc1ccccc1)NO", "activation": "-6.62% [at 30.3 µM] (inactive)"}
{"smiles": "c1cc(CN2CCCCC2)cc(OCCCNc2nc3ccccc3s2)c1", "activation": "-0.811% [at 30.3 µM] (inactive)"}
{"smiles": "O=c1[nH]c2ccccc2n1CCCN1CCN(C(c2ccccc2)c2ccccc2)CC1", "activation": "-0.275% [at 30.3 µM] (inactive)"}
{"smiles": "Cc1ccc(O)c(C(C)(C)C)c1", "Potency": "inactive"}
{"smiles": "O=C(OC[C@H]1O[C@@H](OC(=O)c2cc(O)c(O)c(OC(=O)c3cc(O)c(O)c(O)c3)c2)[C@H](OC(=O)c2cc(O)c(O)c(OC(=O)c3cc(O)c(O)c(O)c3)c2)[C@@H](OC(=O)c2cc(O)c(O)c(OC(=O)c3cc(O)c(O)c(O)c3)c2)[C@@H]1OC(=O)c1cc(O)c(O)c(OC(=O)c2cc(O)c(O)c(O)c2)c1)c1cc(O)c(O)c(OC(=O)c2cc(O)c(O)c(O)c2)c1", "activation": "-4% [at 13.6 µM] (inactive)"}
{"smiles": "COc1cc(Nc2c(C#N)cnc3cc(OCCCN4CCN(C)CC4)c(OC)cc23)c(Cl)cc1Cl", "activation": "-3.01% [at 30.3 µM] (inactive)"}
{"smiles": "N[C@@H](C(=O)N[C@@H]1C(=O)N2C(C(=O)O)=C(Cl)CS[C@H]12)c1ccccc1", "activation": "-0.141% [at 5.99 µM] (inactive)"}
{"smiles": "CCCC(=O)O[C@]1(C(=O)CCl)[C@@H](C)C[C@H]2[C@@H]3CCC4=CC(=O)C=C[C@]4(C)[C@@]3(F)C(=O)C[C@@]21C", "activation": "3.45% [at 30.3 µM] (inactive)"}
{"smiles": "Cc1cccc(O)c1N", "activation": "0% (inactive)"}
{"smiles": "CCN(CC)c1ccc(C(=C2C=CC(=[N+](CC)CC)C=C2)c2cc(S(=O)(=O)O)ccc2S(=O)(=O)[O-])cc1", "activation": "-2.77% [at 30.3 µM] (inactive)"}
{"smiles": "Cc1cc(O)c2c(c1)C(=O)c1cc(O)cc(O)c1C2=O", "Potency": "inactive"}
{"smiles": "O=C1Cc2cc(CCN3CCN(c4nsc5ccccc45)CC3)c(Cl)cc2N1", "activation": "-2.01% [at 30.3 µM] (inactive)"}
{"smiles": "COc1ccccc1OCCNCC(O)COc1cccc2[nH]c3ccccc3c12", "note": "(configuration not stated)", "activation": "-7.15% [at 30.3 µM] (inactive)"}
{"smiles": "O=c1cc(-c2ccc(O)cc2)oc2cc(O)cc(O)c12", "Potency": "inactive"}
{"smiles": "CCCCCCCC/C=C/CCCCCCCC1=NCCN1CCO", "activation": "0.604% (inactive)"}
{"smiles": "CC1=NN(c2cc(Cl)c(S(=O)(=O)O)cc2Cl)C(=O)C1N=Nc1ccc(S(=O)(=O)O)cc1", "note": "(configuration not stated)", "activation": "-0.0262% (inactive)"}
{"smiles": "CN(C)CC/C=C1\\c2ccccc2Sc2ccc(Cl)cc21", "activation": "1.21% [at 30.3 µM] (inactive)"}
{"smiles": "C(=C(c1ccccc1)c1ccccc1)c1ccccc1", "activation": "12.5% (inactive)"}
{"smiles": "NC(=O)C1(N2CCCCC2)CCN(CCCN2c3ccccc3CCc3ccc(Cl)cc32)CC1", "activation": "-4.26% [at 30.3 µM] (inactive)"}
{"smiles": "O=C1c2ccccc2C(=O)c2c(O)c(O)cc(O)c21", "activation": "-4.04% (inactive)"}
{"smiles": "CCCCCCCCNC(C)C(O)c1ccc(SC(C)C)cc1", "note": "(configuration not stated)", "activation": "-7.03% [at 30.3 µM] (inactive)"}
{"smiles": "CN1CCCC(CC2c3ccccc3Sc3ccccc32)C1", "note": "(configuration not stated)", "activation": "0.427% [at 30.3 µM] (inactive)"}
{"smiles": "CCOc1ccc2nc3cc(N)ccc3c(N)c2c1", "activation": "4.46% [at 30.3 µM] (inactive)"}
{"smiles": "CC1=NN(c2ccc(S(=O)(=O)O)cc2)C(=O)C1N=Nc1ccccc1", "note": "(configuration not stated)", "activation": "-1.92% (inactive)"}
{"smiles": "Nc1ccc(N)c2c1C(=O)c1ccccc1C2=O", "activation": "-1.37% (inactive)"}
{"smiles": "CNCC[C@@H](Oc1ccccc1C)c1ccccc1", "activation": "2.27% [at 30.3 µM] (inactive)"}
{"smiles": "COc1cc([N+](=O)[O-])ccc1N", "activation": "-5.75% (inactive)"}
{"smiles": "Cc1c(C(=O)NN2CCCCC2)nn(-c2ccc(Cl)cc2Cl)c1-c1ccc(Cl)cc1", "activation": "-7.26% [at 30.3 µM] (inactive)"}
{"smiles": "CSc1ccc(/C=C2/C(C)=C(CC(=O)O)c3cc(F)ccc32)cc1", "activation": "-3.35% [at 30.3 µM] (inactive)"}
{"smiles": "CC(C)C(OC(=O)c1ccccc1)C(C)(C)COC(=O)c1ccccc1", "note": "(configuration not stated)", "activation": "22.8% (inactive)"}
{"smiles": "CN(C)C(=O)NC1(c2ccccc2)CCN(CCC[C@]2(c3ccc(Cl)c(Cl)c3)CCCN(C(=O)c3ccccc3)C2)CC1", "activation": "0.0763% [at 13.6 µM] (inactive)"}
{"smiles": "Clc1ccc(Cn2c(CN3CCCC3)nc3ccccc32)cc1", "activation": "1.5% [at 30.3 µM] (inactive)"}
{"smiles": "O=C1CCCCCN1SSN1CCCCCC1=O", "activation": "-2.7% (inactive)"}
{"smiles": "CC(COc1ccc(C(C)(C)C)cc1)OS(=O)OCCCl", "note": "(configuration not stated)", "activation": "-8.16% (inactive)"}
{"smiles": "c1ccc(-c2ccc(C(c3ccccc3)n3ccnc3)cc2)cc1", "note": "(configuration not stated)", "activation": "0.396% [at 30.3 µM] (inactive)"}
{"smiles": "Cc1onc(-c2c(Cl)cccc2Cl)c1C(=O)N[C@@H]1C(=O)N2[C@@H]1SC(C)(C)[C@@H]2C(=O)O", "activation": "-5.37% [at 30.3 µM] (inactive)"}
{"smiles": "Cc1ccc(N/N=c2\\c(=O)cc/c(=N\\Nc3ccc(S(=O)(=O)O)cc3)c2=O)c(C)c1", "activation": "-0.679% (inactive)"}
{"smiles": "CCCCC(CC)CN1CN(CC(CC)CCCC)CC(C)(N)C1", "note": "(configuration not stated)", "activation": "-3.47% [at 30.3 µM] (inactive)"}
